A549 tox-1 = Nrf2 qHTS screen for inhibitors: counterscreen for cytotoxicity; A549 ARE-Fluc cells, CellTiter-Fluor viability, 18-24 h; Potency, µM (titrated, usually from 46 µM), for the others: top-dose activity change, negative = cytotoxicity, actives largely listed as inhibitors; 0.16% of 390,000 active; AID 504648, 2011; note: potency is the fitted concentration of half-maximal effect; % is set by controls: 0 for no effect and ±100 for the full control effect
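A549 ARE-Fluc cells in 5% FBS OPTI-MEM, 5000 cells/well, rested 2 h then exposed to compounds in concentration-response for 18-24 h at 37 °C. Viability by CellTiter-Fluor fluorescence (Ex 405/Em 525) after 30 min; luciferase luminescence (BugLite, 15 min, RT) read afterwards.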
Nrf2 ARE act = qHTS of Nrf2 Activators | 0.31% of 410,000 active | AREc32 ARE-luciferase reporter (MCF7-derived line), luminescence, 24 h | Potency, µM (top dose mostly 46.1 µM), for the others: top-dose activation, usual class: activators | AID 624171, 2012; note: potency is the fitted concentration of half-maximal effect; % of control where 0% means no effect; nearly all actives have a fitted effect of over 65% in size
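AREc32 cells carrying an ARE-driven firefly luciferase, 1000 cells/well in OPTI-MEM with 5% FBS, dosed after overnight attachment and incubated 24 hr at 37 deg C. Steady-Glo luminescence read after 30 min at RT.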
miR-21 reporter = qHTS Assay for Modulators of miRNAs and/orActivators of miR-21. Potency, µM (series often up to 38.3 µM), for inactives: at the top dose activity change, positive = activation, most hits filed as activators. 340,000 tested, under 10 active. HeLa miR-21 FLuc reporter, luciferase, 48 h;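 note: % of control where 0% means no effect; miR-21 action dims this reporter so a rising signal means less miR-21 action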
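HeLa cells stably expressing CMV-driven firefly luciferase with a downstream miR-21 binding sequence, endogenously expressing miR-21, were treated with titrations (up to about 40uM final) for 48 hours at 37 degree Celsius. Luciferase luminescence was read after lysis.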
PTAP TSG101 blk = qHTS Assay for Iinhibitors of HIV-1 Budding by Blocking the Interaction of PTAP/TSG101; Tumor susceptibility gene 101 protein (Homo sapiens), Q99816; Fluorescence polarization, FITC-PTAP peptide / Tsg101 binding; Potency, µM (top dose mostly 115 µM), for inactives: at the highest dose activity change, negative = inhibition, actives largely listed as inhibitors; 340,000 tested, under 10 active; active = well fitted inhibition curve with a large enough effect in the main read-out, with a control signal flat, not every such curve was filed as active; inconclusive = small, poorly fitted or top-dose-only effect, or effect the other way, or a change in a side signal; inactive = no such curve, though single readings can be large or run the other way; note: potency is the fitted concentration of half-maximal effect; % of control where 0% means no effect
Target sequence (Q99816 whole entry, looked up): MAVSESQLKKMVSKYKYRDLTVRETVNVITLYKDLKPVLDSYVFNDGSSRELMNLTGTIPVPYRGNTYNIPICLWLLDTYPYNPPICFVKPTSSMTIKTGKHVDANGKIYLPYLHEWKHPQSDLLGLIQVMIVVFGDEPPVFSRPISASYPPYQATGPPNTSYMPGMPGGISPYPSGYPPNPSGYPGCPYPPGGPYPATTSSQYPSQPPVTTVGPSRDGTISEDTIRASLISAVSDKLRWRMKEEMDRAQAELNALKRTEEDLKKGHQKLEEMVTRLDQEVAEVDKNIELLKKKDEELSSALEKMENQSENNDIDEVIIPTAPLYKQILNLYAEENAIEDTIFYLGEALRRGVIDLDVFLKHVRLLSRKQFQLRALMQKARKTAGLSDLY
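Fluorescence polarization binding of Tsg101 binding domain (10 uM final) to FITC-labeled PTAP peptide (50 nM final) in HEPES pH 7.5 buffer with NaCl, Tween 20, EDTA, TCEP. Compounds added before peptide; binding 20 min at RT.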
Nrf2 block = Nrf2 qHTS screen for inhibitors; 2.1% of 360,000 active; Potency, µM (series often up to 46 µM), without a hit: at the top dose activity change, negative = inhibition, actives largely listed as inhibitors; A549 ARE-Fluc reporter, luciferase luminescence, 18-24 h; note: potency is the fitted concentration of half-maximal effect; % is set by controls: 0 for no effect and ±100 for the full control effect; nearly all actives have a fitted effect of over 60% in size
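Two sequential reads on A549 ARE_Fluc cells exposed to compound for 18-24 h: a CellTiter-Fluor fluorescence read for viability, then a luciferase luminescence read for Nrf2/ARE activity.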
Glioma ERSR ind = qHTS for Inducers of the Endoplasmic Reticulum Stress Response (ERSR) in Human Glioma: qHTS; U87-MG GRP78 promoter luciferase reporter, 16 h; Potency, µM, for inactives: at the top dose activation, hits mostly activators; 0.02% of 420,000 active; AID 602332, 2012; note: potency is the fitted concentration of half-maximal effect; series mostly up to about 76 µM; % of control where 0% means no effect; nearly all actives have a fitted effect of over 35% in size
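Stably transfected U87-MG glioma cells carrying a GRP78-based luciferase sensor; 16 h compound incubation. Luminescence end-point read 10 min after Bright-Glo addition at room temperature.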
FLuc counter 3 = Nrf2 qHTS screen for inhibitors: Purified Fluc Biochemical Counterscreen for Hit Validation; shares compounds with Nrf2 block; 4% of 1,400 active; Potency, µM (highest dose often 57.5 µM), for inactives: top-dose activity change, negative = inhibition, actives largely listed as inhibitors; purified firefly luciferase, luminescence inhibition; note: potency is the fitted concentration of half-maximal effect; % is set by controls: 0 for no effect and ±100 for the full control effect; nearly all actives have a fitted effect of over 65% in size
A549 tox-2 = Nrf2 qHTS screen for inhibitors: A549 ARE-Fluc Cytotoxicity Counterscreen for Hit Validation | A549 ARE-Fluc cells, cytotoxicity counterscreen | Potency, µM (top dose mostly 46.1 µM), for inactives: at the highest dose activity change, negative = cytotoxicity, usual class: inhibitors | shares compounds with Nrf2 block | 2% of 1,400 active;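 note: potency is the fitted concentration of half-maximal effect; cells exposed to compounds for 18 to 24 hours; % is set by controls: 0 for no effect and ±100 for the full control effect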
Nrf2 ARE inh = Nrf2 qHTS screen for inhibitors: Nrf2 A549 ARE-Fluc Confirmation Assay for Hit Validation. shares compounds with Nrf2 block. A549 ARE-firefly luciferase reporter, luminescence. Potency, µM (doses to about 46.1 µM), for the others: top-dose activity change, negative = inhibition, actives largely listed as inhibitors. 74% of 1,400 active; note: potency is the fitted concentration of half-maximal effect; % is set by controls: 0 for no effect and ±100 for the full control effect; nearly all actives have a fitted effect of over 65% in size
* hit, by the source's call; [ ] = dose if it differs, or a comment. Rows were chosen to be rich in hits. Some 2.1% of all compounds tested hit in one or more screens of this group. Unless noted, calls come from the whole dose curve; as a rule, active = well fitted curve in the direction sought with a large enough effect; inconclusive = small, poorly fitted or top-dose-only effect, or another doubt; inactive = no such curve, though single readings can be large; an effect the other way counts as inactive or inconclusive.

For CN(c1ccccc1)S(=O)(=O)c1ccc(Cl)c(C(=O)Nc2ccncc2)c1 the results were A549 tox-1 1%, Nrf2 ARE act 10%, PTAP TSG101 blk -1%, Nrf2 block 8.2µM*, Glioma ERSR ind -2%, FLuc counter 3 1%, A549 tox-2 1% and Nrf2 ARE inh inconclusive.
`O=C(NC(NC(=S)Nc1c(Cl)cc(Cl)cc1Cl)C(Cl)(Cl)Cl)OCc1ccccc1` (stereo not given) gave A549 tox-1 inconclusive, Nrf2 ARE act 12%, miR-21 reporter 26%, PTAP TSG101 blk -2%, Nrf2 block 2.9µM*, Glioma ERSR ind -3%, FLuc counter 3 -4%, A549 tox-2 inconclusive and Nrf2 ARE inh 23µM*.
Screening CSC1=C(C#N)C(c2ccc3c(c2)OCO3)C2=C(CCCC2=O)N1 (stereo not given) returned A549 tox-1 -11%, Nrf2 ARE act 0%, miR-21 reporter 0%, PTAP TSG101 blk 1%, Nrf2 block -9% and Glioma ERSR ind -1%.
For O=C(C[N+]12CCCc3cccc(c31)CCC2)c1ccc(Cl)c2ccccc12 the results were Glioma ERSR ind 1%.
For COc1cccc(CN2CCCC(c3nc(-c4ccncc4)ncc3-c3ccccc3)C2)c1O (stereo not given) the results were Glioma ERSR ind -1%.
Screening C/C(CS(=O)(=O)c1ccccc1)=N\O returned A549 tox-1 0%, Nrf2 ARE act 0%, miR-21 reporter 2%, PTAP TSG101 blk -4%, Nrf2 block -13% and Glioma ERSR ind 2%.
For CN1/C(=C\C(=O)C[n+]2cccc(Br)c2)C(C)(C)c2ccccc21 the results were A549 tox-1 -23%, Nrf2 ARE act 0%, miR-21 reporter inconclusive, PTAP TSG101 blk 0%, Nrf2 block 3.3µM*, Glioma ERSR ind -5%, FLuc counter 3 -1%, A549 tox-2 -11% and Nrf2 ARE inh 4.1µM*.
For C=CCC[C@H](Cc1ccc(F)cc1)C(=O)OC[C@@H](C)NC(=O)[C@@H](CC=C)CC(=O)N[C@@H](CO)Cc1ccccc1 the results were A549 tox-1 -2%, Nrf2 ARE act 5%, PTAP TSG101 blk -2%, Nrf2 block -9% and Glioma ERSR ind -2%.
N=c1ccn2c(n1)O[C@H]1[C@H](O)[C@@H](CO)O[C@H]12 was read as A549 tox-1 -9%, Nrf2 ARE act -1%, miR-21 reporter 7%, PTAP TSG101 blk -4%, Nrf2 block 0.18µM*, Glioma ERSR ind -3%, FLuc counter 3 2%, A549 tox-2 -9% and Nrf2 ARE inh 0.092µM*.
NS(=O)(=O)OCCCc1ccccc1 was read as A549 tox-1 11%, Nrf2 ARE act -1%, miR-21 reporter -3%, PTAP TSG101 blk -4%, Nrf2 block -1% and Glioma ERSR ind -6%.
Cc1ccc(-c2csc3nc(-c4ccncc4)[nH]c(=O)c23)cc1 was read as A549 tox-1 -7%, Nrf2 ARE act 0%, miR-21 reporter -6%, PTAP TSG101 blk inconclusive, Nrf2 block inconclusive, Glioma ERSR ind 0%, FLuc counter 3 -28%, A549 tox-2 -12% and Nrf2 ARE inh 1.8µM*.
`Cc1ccc(NC(=O)Cn2ncc(Cl)c(Cl)c2=O)cc1S(=O)(=O)N1CCCCC1` gave A549 tox-1 -1%, Nrf2 ARE act inconclusive, PTAP TSG101 blk -8%, Nrf2 block -25% and Glioma ERSR ind -16%.
`O=C(Nc1ccccc1)N1CCN(Cc2ccc(Cl)cc2)CC1` gave A549 tox-1 -2%, Nrf2 ARE act 3%, miR-21 reporter -2%, PTAP TSG101 blk -1%, Nrf2 block 0% and Glioma ERSR ind 5%.
`CC[C@]12c3[nH]c4ccc(Cl)cc4c3CCN1C(=O)[C@@H](CC(=O)NC/C=C(\C)CCC=C(C)C)C[C@@H]2C(=O)N1CCN(C(=O)c2ccco2)CC1` gave A549 tox-1 inconclusive, Nrf2 ARE act -1%, PTAP TSG101 blk -3%, Nrf2 block 6.5µM*, Glioma ERSR ind -2%, FLuc counter 3 3%, A549 tox-2 inconclusive and Nrf2 ARE inh 16µM*.
O=S(=O)(c1ccc(-c2csc(=Nc3ccc(OC(F)(F)Cl)cc3)n2CCCO)cc1)N1CCCC1 was read as A549 tox-1 inconclusive, Nrf2 ARE act -3%, miR-21 reporter inconclusive, Nrf2 block 6.5µM*, Glioma ERSR ind -5%, FLuc counter 3 -7%, A549 tox-2 inconclusive and Nrf2 ARE inh 7.3µM*.
`CCOC(=O)c1c(NC(=O)COc2ccc(Br)cc2)sc(C(C)=O)c1C` gave A549 tox-1 -2%, Nrf2 ARE act -1%, miR-21 reporter 0% and Glioma ERSR ind -4%.
For CC[N+](CC)(CC)c1ccc(/C=C/c2ccc3ccccc3n2)cc1 the results were Glioma ERSR ind -8%, FLuc counter 3 24µM*, A549 tox-2 9.2µM* and Nrf2 ARE inh 2.1µM*.
`CN(C)CCN1C(=O)c2cccc3cc([N+](=O)[O-])cc(c23)C1=O` gave A549 tox-1 8.2µM*, Nrf2 ARE act -2%, PTAP TSG101 blk -17%, Nrf2 block 1.6µM*, Glioma ERSR ind -14%, FLuc counter 3 1%, A549 tox-2 inconclusive and Nrf2 ARE inh 2.6µM*.
`O=C(NCc1c(F)cccc1F)c1cc(COc2c(F)cccc2F)on1` gave A549 tox-1 18%, Nrf2 ARE act 10%, miR-21 reporter -43%, PTAP TSG101 blk -7%, Nrf2 block inconclusive and Glioma ERSR ind 5%.
